Experimental data published in PubChem BioAssay (NCI).
About 83,000 compounds went through this panel and 20% of them were active in at least one assay; those are over-represented in the sample as a whole.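 Step 1: grow cells in 96-well plates. Step 2: add test compound at a single concentration. Step 3: incubate 48 h. Step 4: record percent growth.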 Activity calls are given as the source filed them. Rule for the calls: active = growth percent below 10; inactive = the rest.

Key:
Experiment in all cases: NCI-60 one-dose screen, 48 h (100 = growth as untreated, 0 = no growth, -100 = all killed)
Details in all cases: 10 µM unless noted
SR leukemia = system: SR leukemia
RPMI-8226 leukemia = system: RPMI-8226 leukemia
OVCAR-8 ovarian = system: OVCAR-8 ovarian
OVCAR-5 ovarian = system: OVCAR-5 ovarian
OVCAR-4 ovarian = system: OVCAR-4 ovarian
SK-OV-3 ovarian = system: SK-OV-3 ovarian
IGROV1 ovarian = system: IGROV1 ovarian
OVCAR-3 ovarian = system: OVCAR-3 ovarian
HS 578T breast = system: HS 578T breast
NCI/ADR-RES ovarian = system: NCI/ADR-RES ovarian
T-47D breast = system: T-47D breast
BT-549 breast = system: BT-549 breast
MDA-MB-435 melanoma = system: MDA-MB-435 melanoma
SW-620 colon = system: SW-620 colon
MCF7 breast = system: MCF7 breast
HCT-116 colon = system: HCT-116 colon
HCC-2998 colon = system: HCC-2998 colon
KM12 colon = system: KM12 colon
MDA-MB-468 breast = system: MDA-MB-468 breast

Measured: growth

Cc1cccc(NC(=O)CN2CCN(c3ncnc4c3cnn4-c3ccccc3)CC2)c1
inactive: SR leukemia 55.9% | RPMI-8226 leukemia 75.2% | OVCAR-8 ovarian 96% | OVCAR-5 ovarian 94.7% | OVCAR-4 ovarian 91.4% | SK-OV-3 ovarian 99.7% | IGROV1 ovarian 83.9% | OVCAR-3 ovarian 98.9% | HS 578T breast 88.2% | NCI/ADR-RES ovarian 89.4% | T-47D breast 72.1% | BT-549 breast 89.9% | MDA-MB-435 melanoma 93.4% | SW-620 colon 92% | MCF7 breast 74.8% | HCT-116 colon 58.6% | HCC-2998 colon 107% | KM12 colon 90.4% | MDA-MB-468 breast 89.2%

C=C1CCC2C3(C)COC(c4ccccc4F)OC3CCC2(C)C1CC(O)C1=CCOC1=O (centres undefined)
inactive: SR leukemia 30.9% | RPMI-8226 leukemia 10.7% | OVCAR-5 ovarian 74.9% | OVCAR-4 ovarian 50.3% | SK-OV-3 ovarian 110% | IGROV1 ovarian 51.4% | OVCAR-3 ovarian 31.1% | HS 578T breast 78.3% | T-47D breast 42.1% | MDA-MB-435 melanoma 27.5% | MCF7 breast 15.2% | HCC-2998 colon 36.7% | KM12 colon 45.3% | MDA-MB-468 breast 63.9%
active: OVCAR-8 ovarian -11.4% | NCI/ADR-RES ovarian 5.4% | BT-549 breast -18.8% | SW-620 colon -6.12% | HCT-116 colon -59.4%

CN(C)CCCNC(=O)c1cc(NC(=O)c2cc(NC(=O)c3ccc(/C=C/c4ccccc4)cc3)cn2C)cn1C
active: SR leukemia -30.3% | RPMI-8226 leukemia -0.0203% | SW-620 colon 7.42% | MCF7 breast -85.9% | HCT-116 colon 0.824% | KM12 colon -16.5%
inactive: OVCAR-8 ovarian 35.7% | OVCAR-5 ovarian 105% | OVCAR-4 ovarian 58.4% | SK-OV-3 ovarian 88.7% | IGROV1 ovarian 78.3% | OVCAR-3 ovarian 51.6% | HS 578T breast 94.6% | NCI/ADR-RES ovarian 91.6% | T-47D breast 54.5% | BT-549 breast 69.2% | MDA-MB-435 melanoma 58.6% | HCC-2998 colon 42.3% | MDA-MB-468 breast 37.4%

CC1(C)CC[C@]2(C(=O)Nc3ccc(F)cc3)CC[C@]3(C)C(=CCC4[C@@]5(C)C[C@@H](O)[C@H](O)[C@@](C)(CO)C5CC[C@]43C)C2C1 (some centres undefined)
inactive: OVCAR-8 ovarian 48.1% | OVCAR-5 ovarian 32.6% | OVCAR-4 ovarian 49.4% | SK-OV-3 ovarian 24.8% | IGROV1 ovarian 63.5% | OVCAR-3 ovarian 58% | HS 578T breast 45.5% | NCI/ADR-RES ovarian 43% | T-47D breast 15.5% | BT-549 breast 33.2% | MDA-MB-435 melanoma 39.9% | SW-620 colon 59.4% | HCT-116 colon 17.2% | HCC-2998 colon 36% | KM12 colon 30.1%
active: SR leukemia 1.68% | RPMI-8226 leukemia 0.573% | MCF7 breast 7.64% | MDA-MB-468 breast 7.26%

COc1ccc(-c2nc(SCC(C)C)nc(NCCc3c[nH]c4ccccc34)c2C#N)cc1
inactive: SR leukemia 19.7% | RPMI-8226 leukemia 42.8% | OVCAR-8 ovarian 80.4% | OVCAR-5 ovarian 81.5% | OVCAR-4 ovarian 73.8% | SK-OV-3 ovarian 71.7% | IGROV1 ovarian 101% | OVCAR-3 ovarian 85.4% | HS 578T breast 43.2% | NCI/ADR-RES ovarian 61.3% | T-47D breast 22.6% | BT-549 breast 80.8% | MDA-MB-435 melanoma 80.7% | SW-620 colon 72.7% | MCF7 breast 22.8% | HCT-116 colon 25.1% | HCC-2998 colon 62.6% | KM12 colon 52.8% | MDA-MB-468 breast 58.4%

Cc1cc2nc3c4ccccc4n(CCNCCN(C)C)c3nc2cc1C
active: SR leukemia -1.38% | RPMI-8226 leukemia -25.9% | MDA-MB-435 melanoma 8.22% | SW-620 colon -19.6% | MCF7 breast -28.8% | HCT-116 colon -57.8% | HCC-2998 colon -56.7% | MDA-MB-468 breast -54.4%
inactive: OVCAR-8 ovarian 24.2% | OVCAR-5 ovarian 39.5% | OVCAR-4 ovarian 33% | SK-OV-3 ovarian 68.8% | IGROV1 ovarian 20% | OVCAR-3 ovarian 40.5% | HS 578T breast 44.9% | NCI/ADR-RES ovarian 24.6% | T-47D breast 52.2% | BT-549 breast 23.8% | KM12 colon 27.4%

COc1cccc(-c2nc(Nc3ccc(S(N)(=O)=O)cc3)c3ccccc3n2)c1
inactive: SR leukemia 23.6% | OVCAR-8 ovarian 35.5% | OVCAR-5 ovarian 72.5% | OVCAR-4 ovarian 35.1% | SK-OV-3 ovarian 73.5% | IGROV1 ovarian 42.4% | OVCAR-3 ovarian 22.9% | HS 578T breast 44% | NCI/ADR-RES ovarian 26.4% | T-47D breast 20.9% | BT-549 breast 54.5% | MDA-MB-435 melanoma 38.8% | SW-620 colon 36.1% | MCF7 breast 19.8% | HCT-116 colon 32.2% | MDA-MB-468 breast 24%
active: RPMI-8226 leukemia 6.94% | HCC-2998 colon 6.44% | KM12 colon 6.75%

COc1ccc(C2=NN(C(C)=O)C(c3ccc(OCc4ccc(Cl)cc4)c(OC)c3)C2)cc1OC (centres undefined)
inactive: SR leukemia 52.4% | RPMI-8226 leukemia 37% | OVCAR-8 ovarian 43.5% | OVCAR-5 ovarian 79.8% | OVCAR-4 ovarian 29.4% | SK-OV-3 ovarian 84.9% | IGROV1 ovarian 49% | OVCAR-3 ovarian 41.4% | HS 578T breast 56.3% | NCI/ADR-RES ovarian 56.1% | T-47D breast 10.2% | BT-549 breast 33.8% | MDA-MB-435 melanoma 43% | SW-620 colon 61.2% | MCF7 breast 20.1% | HCT-116 colon 35.3% | HCC-2998 colon 83.4% | KM12 colon 39% | MDA-MB-468 breast 31.1%

CN(C)c1nc(NCCNS(=O)(=O)c2ccc(C3=Nc4c(N)nc(N)nc4NC(c4ccc(Cl)cc4)C3)cc2)nc(Nc2ccc(F)cc2)n1 (centres undefined)
inactive: OVCAR-8 ovarian 46.2% | OVCAR-5 ovarian 72.6% | OVCAR-4 ovarian 45.6% | SK-OV-3 ovarian 90.3% | IGROV1 ovarian 51.5% | OVCAR-3 ovarian 51.9% | HS 578T breast 56.3% | NCI/ADR-RES ovarian 94.4% | T-47D breast 33.8% | BT-549 breast 15.4% | MDA-MB-435 melanoma 32.3% | SW-620 colon 33.4% | HCT-116 colon 15.3% | KM12 colon 19.4%
active: SR leukemia 0.305% | RPMI-8226 leukemia -2.32% | MCF7 breast 2.35% | HCC-2998 colon -0.0718% | MDA-MB-468 breast -35.5%

COc1ccc2c(c1)C(=N/N=C(\C)c1ccc(OC)c(S(N)(=O)=O)c1)C(=O)N2
inactive: SR leukemia 83.2% | RPMI-8226 leukemia 83% | OVCAR-8 ovarian 92.7% | OVCAR-5 ovarian 99.8% | OVCAR-4 ovarian 96.6% | SK-OV-3 ovarian 97.6% | IGROV1 ovarian 107% | OVCAR-3 ovarian 106% | HS 578T breast 70.3% | NCI/ADR-RES ovarian 100% | T-47D breast 87% | BT-549 breast 59% | MDA-MB-435 melanoma 96.1% | SW-620 colon 93.9% | MCF7 breast 90.3% | HCT-116 colon 88.6% | HCC-2998 colon 111% | KM12 colon 97.5% | MDA-MB-468 breast 78.6%

Nc1nc(C(F)(F)F)cs1
inactive: SR leukemia 101% | RPMI-8226 leukemia 115% | OVCAR-8 ovarian 105% | OVCAR-5 ovarian 113% | OVCAR-4 ovarian 108% | SK-OV-3 ovarian 101% | IGROV1 ovarian 107% | OVCAR-3 ovarian 108% | HS 578T breast 109% | NCI/ADR-RES ovarian 104% | T-47D breast 99.4% | BT-549 breast 114% | MDA-MB-435 melanoma 100% | SW-620 colon 104% | MCF7 breast 93.2% | HCT-116 colon 111% | HCC-2998 colon 105% | KM12 colon 100% | MDA-MB-468 breast 101%

CC(=O)Nc1ccc(-n2cnc3cc(-c4ccc(O)cc4)ccc32)cc1C(F)(F)F
active: HS 578T breast 0.862% | MDA-MB-435 melanoma 3.5% | KM12 colon 3.46% | MDA-MB-468 breast 8.18%
inactive: SR leukemia 16.3% | RPMI-8226 leukemia 16.6% | OVCAR-8 ovarian 16.1% | OVCAR-5 ovarian 37.9% | OVCAR-4 ovarian 40.8% | SK-OV-3 ovarian 56.3% | IGROV1 ovarian 35.1% | OVCAR-3 ovarian 24.7% | NCI/ADR-RES ovarian 16.3% | T-47D breast 20.5% | BT-549 breast 32.5% | SW-620 colon 22.3% | MCF7 breast 18.4% | HCT-116 colon 31% | HCC-2998 colon 33.9%

N/C(=N\c1nc2ccccc2s1)NC(=O)Nc1c(Cl)cccc1Cl
active: NCI/ADR-RES ovarian 7.17% | MDA-MB-435 melanoma -17.9% | MDA-MB-468 breast -4.05%
inactive: SR leukemia 17.2% | RPMI-8226 leukemia 17.2% | OVCAR-8 ovarian 49.5% | OVCAR-5 ovarian 49.3% | OVCAR-4 ovarian 56.7% | SK-OV-3 ovarian 65.2% | IGROV1 ovarian 49.4% | OVCAR-3 ovarian 28.2% | HS 578T breast 34.4% | T-47D breast 18% | BT-549 breast 37.3% | SW-620 colon 25.6% | MCF7 breast 15.6% | HCT-116 colon 22.7% | HCC-2998 colon 68.6% | KM12 colon 21.4%

CCN(CC)c1ccc(/C=N/Nc2nc(-c3ccc(C)cc3)cs2)c(O)c1
inactive: SR leukemia 92.9% | RPMI-8226 leukemia 74.3% | OVCAR-8 ovarian 86.8% | OVCAR-5 ovarian 93.2% | OVCAR-4 ovarian 89.7% | SK-OV-3 ovarian 108% | IGROV1 ovarian 96.3% | OVCAR-3 ovarian 92.1% | HS 578T breast 108% | NCI/ADR-RES ovarian 92.5% | T-47D breast 68.7% | BT-549 breast 71.9% | MDA-MB-435 melanoma 96.7% | SW-620 colon 99.1% | MCF7 breast 67.8% | HCT-116 colon 72.9% | HCC-2998 colon 106% | KM12 colon 94.6% | MDA-MB-468 breast 66.7%

C#CCOc1cc(N(CC)CC)ccc1C(C(=O)NC(C)(C)C)N(C(=O)C1CCc2cc(F)ccc2O1)c1ccc(F)cc1 (centres undefined)
inactive: SR leukemia 26.7% | RPMI-8226 leukemia 25.4% | OVCAR-8 ovarian 52.4% | OVCAR-5 ovarian 69.7% | OVCAR-4 ovarian 51% | SK-OV-3 ovarian 62.4% | IGROV1 ovarian 68.2% | OVCAR-3 ovarian 47.9% | HS 578T breast 64.4% | NCI/ADR-RES ovarian 56.8% | T-47D breast 40.3% | BT-549 breast 50.9% | MDA-MB-435 melanoma 54.4% | SW-620 colon 58.6% | MCF7 breast 20.2% | HCT-116 colon 27.1% | HCC-2998 colon 71.9% | KM12 colon 25.7% | MDA-MB-468 breast 33.2%

CCCCCCCCOc1cccc(S(=O)(=O)Nc2ccc(C)cc2C(=O)O)c1
inactive: SR leukemia 90% | RPMI-8226 leukemia 64.5% | OVCAR-8 ovarian 95.6% | OVCAR-5 ovarian 114% | OVCAR-4 ovarian 90.1% | SK-OV-3 ovarian 108% | IGROV1 ovarian 99.7% | OVCAR-3 ovarian 102% | HS 578T breast 106% | NCI/ADR-RES ovarian 97.6% | T-47D breast 105% | BT-549 breast 115% | MDA-MB-435 melanoma 98.5% | SW-620 colon 96.5% | MCF7 breast 89.8% | HCT-116 colon 85.1% | HCC-2998 colon 119% | KM12 colon 96.9% | MDA-MB-468 breast 81.8%
